Reference: ChEMBL document CHEMBL4513216, “Probing the Open Global Health Chemical Diversity Library for Multistage-Active Starting Points for Next-Generation Antimalarials” (ACS Infect Dis, 2020)
About 8,600 (12%) of roughly 69,000 compounds showed an effect of 50% or more. Shown is part of a subset that was picked to be rich in strong results.

Each compound was assayed on Plasmodium berghei (assay: Screen against P. berghei liver stage (PbLuc), transformed with Luciferase, at 10uM). Conditions: tested at 10 uM.
Format: functional, HepG2
For `O=C1NCCN1C1CCN(CC(O)c2ccccc2F)CC1` (stereo not given), the INHIBITION was 0.45%. `Cc1cnc(N2C[C@@H]3CN(C4CCOC4)CCC[C@]3(C(=O)O)C2)nc1` (stereo not given in full) gave an INHIBITION of 24.9%. `CCCn1nccc1-c1cc(C2CCN(S(C)(=O)=O)CC2)ccn1` gave an INHIBITION of 55.6%. Compound `CNC(=O)NC(=O)CCN1CCOC(c2ccc(Br)cc2)C1` (stereo not given) has an INHIBITION of -65.1%. For `CC(=O)N1CCCCCC1C1CCN(Cc2nc(C3CC3)no2)CC1` (stereo not given), the INHIBITION was 55.4%. For `Cn1cnc2c1C(C(=O)N1CCOCC1)N(C(=O)c1ccccc1)CC2` (stereo not given), the INHIBITION was -31.6%. `CCN(CC)c1ccc(C(=O)N2CCCC(n3cncn3)C2)cn1` (stereo not given) showed an INHIBITION of -12.7%. With `Cc1nccn1-c1ccc(=O)n(CCNC(=O)c2c(F)cccc2Cl)n1` the INHIBITION was 6.67%. Compound `O=C(NCC1CCCO1)c1cc(Sc2ncccn2)ccn1` (stereo not given) has an INHIBITION of 32.8%. Compound `Cc1csc(C2CCCCN2C(=O)c2cn[nH]c2C)n1` (stereo not given) has an INHIBITION of 11.6%. With `CCn1nc(C)c(CNC(=O)c2nnc3ccc(Cl)cc3n2)c1C` the INHIBITION was 73.1%. For `CC(C)(C)n1ncc(NCc2ccccc2)c(Cl)c1=O`, the INHIBITION was 61.1%. Work on `COC(=O)c1cc(C(=O)N2CCC(OC)CC2)n(-c2ccccc2)n1` yielded an INHIBITION of -12.33%. `CN(C)c1cc(CNC(=O)Nc2nccs2)ccn1` gave an INHIBITION of -0.219%. Work on `O=C(c1cccs1)N1CCN(Cc2cc(=O)c3ccccc3[nH]2)CC1` yielded an INHIBITION of 15.4%. `CN(Cc1cccnc1)C1CCCN(Cc2noc(C3CC3)n2)C1` (stereo not given) gave an INHIBITION of 57.45%. `O=S(=O)(c1ccc(F)cc1)N1CC[C@H]2[C@H]1CCN2c1ncccn1` was tested, and the INHIBITION was 2.4%. `COC(=O)N1CCc2ccc(NC(=O)c3cn(C)nn3)cc2C1` showed an INHIBITION of -28.4%. `O=C([C@H]1C[C@@H]2CCN(C3CCOCC3)C[C@@H]2O1)N1CCOCC1` was tested, and the INHIBITION was -15.5%. Compound `O=C(C1CCC1)N1CCN(c2snc3ccccc23)CC1` has an INHIBITION of 32.8%. With `CC(C)Cc1cc(C(=O)N2CCC(Oc3cccnc3)CC2)n(C)n1` the INHIBITION was 5.11%. `CN1CCN([C@@H]2CN(C(=O)c3cc4ccc(F)cc4[nH]3)C[C@H]2O)CC1` showed an INHIBITION of 36%. Compound `CNS(=O)(=O)c1cccc(C(C)NCc2cccc(O)c2)c1` (stereo not given) has an INHIBITION of 50.8%. Work on `Cc1nc(CCCNC(=O)C2CC(=O)N(C3CCCC3)C2)sc1C` (stereo not given) yielded an INHIBITION of 44.7%. In the case of `CC(C)C1SCC(=O)Nc2c1c(O)nn2C1CCCC1` (stereo not given), the INHIBITION is reported as 1.04%. Work on `CC(c1cc(O)nc(NC2CCCC2)n1)n1ncc2ccccc2c1=O` (stereo not given) yielded an INHIBITION of 4.8%. Work on `CSCC1CCCN(c2ncnc3oc(C)nc23)C1` (stereo not given) yielded an INHIBITION of -0.532%. In the case of `Cc1noc(C(C)C)c1C(=O)NCC(c1cccs1)N(C)C` (stereo not given), the INHIBITION is reported as 2.3%. With `CNS(=O)(=O)c1ccc(CN2CCCC2c2ccc(F)cc2)cc1` (stereo not given) the INHIBITION was 51.3%. `CS(=O)(=O)N1CCO[C@@H]2CCN(C(=O)c3cccs3)CC[C@H]21` was tested, and the INHIBITION was 31.9%. `COc1ccc(OC)c(C2CCN(Cc3nc(C)n4ccccc34)C2)c1` (stereo not given) gave an INHIBITION of 45.8%. `CCc1nc(CN(C)Cc2nnc(-c3cccs3)o2)cs1` gave an INHIBITION of 7.81%. `FC(F)(F)c1cc(C2CCCN(c3ncccn3)C2)n2ccnc2n1` (stereo not given) gave an INHIBITION of 7.43%. In the case of `Cc1cc(NCc2csc(C)n2)no1`, the INHIBITION is reported as 29.4%. With `CC(=O)N[C@@H]1CN(Cc2ccc(F)cc2F)C[C@H]1c1ccc(C)o1` the INHIBITION was -14.1%. For `CC(C)N1CCCC1c1cc(C(F)(F)F)[nH]n1` (stereo not given), the INHIBITION was -7.7%. `CN(C(=O)NCc1nccn1CCc1ccccc1)C1CCC1` was tested, and the INHIBITION was -4.63%. With `Cc1ccccc1C(NC(=O)CNC(=O)c1ccoc1C)C(C)C` (stereo not given) the INHIBITION was -68.2%. With `CC(C)=CCC/C(C)=C/CN1CCN(C)C2(CCNC(=O)CC2)C1` (stereo not given) the INHIBITION was 67.5%. For `c1cnc(N2CCCC3(CCN(CC4CC4)C3)C2)nc1` (stereo not given), the INHIBITION was 43.9%. In the case of `O=C(CN1CCCC1Cn1cncn1)NCCOc1ccccc1` (stereo not given), the INHIBITION is reported as 36.1%. In the case of `CCS(=O)(=O)N1CCC2(CC1)CC1(CCN(CCOC)CC1)C(=O)N2C`, the INHIBITION is reported as 40.8%. Compound `Cc1cnc(N2CCC3(CC2)CC(N(C)Cc2ccncc2)C3)nc1` has an INHIBITION of 49.1%. Work on `CN(Cc1csc(-c2ccccc2)n1)C(=O)CCNS(C)(=O)=O` yielded an INHIBITION of -47.9%. With `CCc1ccc(CN2CCC(c3ccccc3C(=O)O)C2)nc1` (stereo not given) the INHIBITION was -8.66%. `CCc1nc(CN(C(C)=O)C2CCN(CCc3ccccc3)C2)no1` (stereo not given) was tested, and the INHIBITION was 19.4%. `COc1ccc(-n2cc(CNC(=O)c3ccccn3)nn2)cc1` showed an INHIBITION of -15.9%. Compound `CCc1ccc(C2CC(=O)Nc3n[nH]cc32)o1` (stereo not given) has an INHIBITION of 26.9%. For `Cc1nnsc1C(=O)N1CCC(c2nc3ccccc3[nH]2)CC1`, the INHIBITION was 65.4%. `CCN(CC)CCCNCc1cc2cccc(C)c2[nH]c1=O` gave an INHIBITION of -36.4%. Work on `COc1ccc(C)cc1CNCc1ccc(-n2nc(C)cc2C)nc1` yielded an INHIBITION of 18.6%. Work on `CN(C)C(=O)N[C@H]1CN(C2CCOCC2)[C@@H]2CCCO[C@H]12` yielded an INHIBITION of 43.8%. Compound `Cc1nccc([C@H]2C[C@@H]3CCN(C(=O)c4c(C)noc4C)C[C@H]3O2)n1` has an INHIBITION of -3.88%. `Cc1cc(C)n(CC2CN(CC(=O)N3CCNC3=O)CCO2)n1` (stereo not given) showed an INHIBITION of -3.7%. For `CN(C)C(=O)NCc1nnc2n1CCN(Cc1cccs1)C2`, the INHIBITION was 27.7%. Compound `Cc1ccc(C(=O)N2CCCn3nc(CCC(=O)O)cc3C2)cc1Cl` has an INHIBITION of 52.5%. `CC(C)Oc1ncccc1CNC(=O)N1CCOCC1` was tested, and the INHIBITION was 65.6%. `CC(=O)N1CCc2c(nc(N(C)C)nc2N(C)CCO)C1` gave an INHIBITION of 31.6%. `CC(C)Cn1cc(C(=O)NC2CCS(=O)(=O)C2)c2ccccc2c1=O` (stereo not given) showed an INHIBITION of 28.6%. For `COc1cccc(N2CCC(CNC(=O)NCc3ccco3)C2)c1` (stereo not given), the INHIBITION was -51%. With `CCCc1nc(NCCCOCC)c2c(n1)c(C)nn2CC` the INHIBITION was -1.4%. `O=C1COC2(CCN(Cc3nccs3)CC2)CN1c1ccccc1` showed an INHIBITION of 35.6%. `CN(CCc1ccccn1)Cc1nccn1Cc1ccccc1` was tested, and the INHIBITION was 81.2%. With `Cc1cc(C(F)(F)F)nc(C2COCCN2S(C)(=O)=O)n1` (stereo not given) the INHIBITION was 33.65%. For `CC(Nc1nccc(CCC(F)(F)F)n1)c1nc(-c2ccccn2)no1` (stereo not given), the INHIBITION was 21.2%. Compound `Cc1cc(-c2cnn(CCNC(=O)C3CC3)c2C2CC2)on1` has an INHIBITION of 59.7%. `O=C(c1ccncc1F)N1CCCC(c2nccn2CC2CCC2)C1` (stereo not given) was tested, and the INHIBITION was 36.8%. In the case of `Fc1cnc(N2CCO[C@H]3CN(CC4CCOC4)C[C@H]32)nc1` (stereo not given in full), the INHIBITION is reported as 43.1%. `Cc1cc(C(F)(F)F)c2c(=O)n(Cc3ccon3)n(C)c2n1` showed an INHIBITION of 14.3%. With `CC(NC(=O)CSCC#N)c1ccccc1` (stereo not given) the INHIBITION was 55.5%. `CN1CCOCC2(CCCN(C(=O)c3cnccn3)C2)C1` (stereo not given) was tested, and the INHIBITION was 18.3%. Compound `Cc1ccccc1C(CC(=O)N1CCc2sccc2C1)NC(N)=O` (stereo not given) has an INHIBITION of 3.3%. `CN(C)C(=O)N1CCC2(CCCN(c3ncccn3)C2)C1` (stereo not given) gave an INHIBITION of 11.5%. In the case of `COc1ccc2cc(C3CN(C(=O)CN4CCCC4)CCO3)ccc2c1` (stereo not given), the INHIBITION is reported as 64.7%. In the case of `CN(Cc1ccncc1)C(=O)Nc1cnn(CC2CCCO2)c1` (stereo not given), the INHIBITION is reported as -5.53%. Compound `CC(=O)NCCCNCc1c(C)nn(CC(C)C)c1N(C)C` has an INHIBITION of 61.1%. `CC(C)=CCN1CCOC(Cn2cccn2)C1` (stereo not given) showed an INHIBITION of 19.5%. `COc1cccc(C2CCCN2CCCNS(C)(=O)=O)c1` (stereo not given) showed an INHIBITION of 15.3%. In the case of `CCCS(=O)(=O)N1CCC2(CC1)CC(N1CCCC1)c1ccccc12` (stereo not given), the INHIBITION is reported as 71.8%. Compound `COc1cc(CNC(=O)c2c(C)noc2C)ccn1` has an INHIBITION of 32.15%. For `CS(=O)(=O)N1CCC(C(=O)NC(Cc2ccsc2)c2cccnc2)CC1` (stereo not given), the INHIBITION was 47.1%. `Cc1ccc(SC2CCCC2)c(C(=O)NCCc2n[nH]c(=O)[nH]2)c1` showed an INHIBITION of 49.9%. With `CCS(=O)(=O)N1CCCC2(COCCN(c3cnccn3)C2)C1` (stereo not given) the INHIBITION was 45.8%. `CSCCN1CCN(c2nc(N)ncc2C)CC1` showed an INHIBITION of 19.4%. `CN1CCCC1c1ccnc(-c2ccccc2)n1` (stereo not given) gave an INHIBITION of -24.4%. `O=c1[nH]c(NCc2cccc(-c3ccccc3)c2)nc2c1CCNC2` showed an INHIBITION of 21.9%. `O=C(Nc1ccccc1)C1=NOC2(CCCNC2)C1` (stereo not given) gave an INHIBITION of -4.02%. Compound `OC(COc1ccc(F)cc1)CN1CCC(c2ccn[nH]2)CC1` (stereo not given) has an INHIBITION of 37.9%. In the case of `CN1CCN([C@@H]2CCN(C3CCOCC3)[C@H]2Cc2cnn(C)c2)CC1`, the INHIBITION is reported as -8.85%. Compound `Cc1nnc2n1CCN(C(=O)c1ccc(Cn3cccc3)cc1)C2` has an INHIBITION of -18.52%. Work on `CN(C1CCCN(c2ccccn2)C1)S(C)(=O)=O` (stereo not given) yielded an INHIBITION of -2.25%. Work on `CC1CN(C)c2ccccc2CN1C(=O)NCc1ccon1` (stereo not given) yielded an INHIBITION of 4.6%. `OC1(c2ccccc2F)CCN(Cc2ccccc2N2CCCC2)CC1` gave an INHIBITION of 46.2%. With `CCN(CC)c1ncc(CNCC2CCCn3ccnc32)s1` (stereo not given) the INHIBITION was 30.8%. Compound `FC(F)(F)c1cccc(-c2c[nH]c(C3CCCN3)n2)c1` (stereo not given) has an INHIBITION of -14.8%. In the case of `O=C1[C@@H]2CCN(Cc3ccoc3)C[C@@H]2OCCN1c1ccccc1`, the INHIBITION is reported as 21.6%. In the case of `CS(=O)(=O)N1CCN(Cc2cccs2)CC(C(N)=O)C1` (stereo not given), the INHIBITION is reported as 8.72%. Work on `CC(C)NC(=O)[C@H]1C[C@@H]2[C@@H](C1)OCCN2Cc1ccsc1` yielded an INHIBITION of 16.9%. Work on `COCCO[C@H]1CCN(Cc2cccnc2)[C@H]1Cc1cccnc1` yielded an INHIBITION of -31%. Compound `CNCC(=O)Nc1ccc(-c2cnc(NCCS(C)(=O)=O)nc2)cc1` has an INHIBITION of 54.5%. For `O=C(c1cc(Cl)c[nH]1)N1CCCC(c2cc(C(F)(F)F)[nH]n2)C1` (stereo not given), the INHIBITION was 88.2%. `COc1ccc(S(=O)(=O)N2CCc3ccc(Cl)cc32)cc1C(=O)O` gave an INHIBITION of -54.6%. `Cc1ccc(C(=O)NCCC(C)C)cc1NS(C)(=O)=O` showed an INHIBITION of 18.6%. `O=C(NCc1ccnc(-n2cccn2)c1)C1CC(=O)N(CC2CC2)C1` (stereo not given) gave an INHIBITION of -25.9%. For `Cc1nc(NC2CCN(C(=O)C3CC3)CC2)c2cnn(C)c2n1`, the INHIBITION was -25.2%.
